Where “and” joins values, the source holds several entries; their conditions need not be identical. Identical values can stand only once. About 2,000 (36%) of roughly 5,500 compounds were called active. Another 18% or so got no clear call; they are omitted. No stated cut-off is given here; in the data, active means normalized growth mostly below about 0.91 (no sharp cut-off); inconclusive means no clear call, values can overlap the other calls; inactive means mostly above about 0.92. Some of the results follow.
Test: chemical genetic growth profiling, strain panel (AID 1159580);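 further: tested at 20 µM; growth read once vehicle control cultures reached saturation at 30 °C; 1 = growth at the plate median or of vehicle wells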
Settings: growth OD
[1] = S. cerevisiae deletion strains, locus YGR078C, strain PAC10, stronger effect = lower value
[2] = S. cerevisiae deletion strains, locus YGR229C, strain SMI1, stronger effect = lower value
[3] = S. cerevisiae deletion strains, locus YMR307W, strain GAS1, stronger effect = lower value
[4] = S. cerevisiae deletion strains, locus YNL128W, strain TEP1, stronger effect = lower value
[5] = S. cerevisiae deletion strains, locus YPL055C, strain LGE1, stronger effect = lower value
[6] = S. cerevisiae deletion strains, locus YHR030C, strain SLT2, stronger effect = lower value
[7] = S. cerevisiae deletion strains, locus YHR079C, strain IRE1, stronger effect = lower value
[8] = S. cerevisiae deletion strains, locus YJL095W, strain BCK1, stronger effect = lower value
[9] = S. cerevisiae deletion strains, locus YJR066W, strain TOR1, stronger effect = lower value
[10] = S. cerevisiae deletion strains, locus YLR113W, strain HOG1, stronger effect = lower value
[11] = S. cerevisiae deletion strains, locus YNL183C, strain NPR1, stronger effect = lower value
[12] = S. cerevisiae deletion strains, locus YOR231W, strain MKK1, stronger effect = lower value
[13] = S. cerevisiae deletion strains, locus YPL256C, strain CLN2, stronger effect = lower value

Measured: normalized growth

O=C(OCCN1CCCCC1)c1c[nH]c2ccccc12
inactive: S. cerevisiae deletion strains, locus YAL040C, strain CLN3, stronger effect = lower value 1 | S. cerevisiae deletion strains, locus YCL061C, strain MRC1 (second series), stronger effect = lower value 1.01 | S. cerevisiae deletion strains, locus YDR363W, strain ESC2, stronger effect = lower value 0.997 | S. cerevisiae deletion strains, locus YER002W, strain NOP16, stronger effect = lower value 1.02 | [1] 1.02 | [2] 0.999 | S. cerevisiae deletion strains, locus YMR263W, strain SAP30, stronger effect = lower value 0.999 | [3] 1.01 | [4] 1.01 | S. cerevisiae deletion strains, locus YNL175C, strain NOP13, stronger effect = lower value 1.01 | S. cerevisiae deletion strains, locus YNL197C, strain WHI3, stronger effect = lower value 1 | S. cerevisiae deletion strains, locus YNL224C, strain SQS1, stronger effect = lower value 0.994 | S. cerevisiae deletion strains, locus YOR083W, strain WHI5 (second series), stronger effect = lower value 1 | [5] 0.997

COc1cc(OC)c(C(=O)CCCN2CCCC2)c(OC)c1
inactive: [6] 1.07 | [7] 1.04 | [8] 1.03 | [9] 0.973 | [10] 1.01 | [11] 0.973 | [12] 1.03 | [13] 1.05

Cc1ccc(C(=O)C(C)CN2CCCCC2)cc1 (centres undefined)
inactive: S. cerevisiae deletion strains, locus YBR021W, strain FUR4, stronger effect = lower value 1 | S. cerevisiae deletion strains, locus YBR229C, strain ROT2, stronger effect = lower value 1.01 | S. cerevisiae deletion strains, locus YCL029C, strain bik1, stronger effect = lower value 1.02 | S. cerevisiae deletion strains, locus YDL035C, strain GPR1, stronger effect = lower value 1.01 | S. cerevisiae deletion strains, locus YDL074C, strain BRE1, stronger effect = lower value 1.01 | S. cerevisiae deletion strains, locus YDL101C, strain DUN1, stronger effect = lower value 1.01 | S. cerevisiae deletion strains, locus YDL134C, strain PPH21, stronger effect = lower value 1.02 | S. cerevisiae deletion strains, locus YDL185W, strain tfp1, stronger effect = lower value 1.02 | S. cerevisiae deletion strains, locus YDL192W, strain arf1, stronger effect = lower value 1.02 | S. cerevisiae deletion strains, locus YDR101C, strain arx1, stronger effect = lower value 0.998 | S. cerevisiae deletion strains, locus YDR150W, strain NUM1, stronger effect = lower value 1 | S. cerevisiae deletion strains, locus YDR162C, strain NBP2, stronger effect = lower value 1.01 | S. cerevisiae deletion strains, locus YDR318W, strain mcm21, stronger effect = lower value 1.02 | S. cerevisiae deletion strains, locus YDR388W, stronger effect = lower value 1.02 | S. cerevisiae deletion strains, locus YDR502C, strain sam2, stronger effect = lower value 1.01 | S. cerevisiae deletion strains, locus YEL061C, strain CIN8, stronger effect = lower value 1.01 | S. cerevisiae deletion strains, locus YER110C, stronger effect = lower value 1.01 | S. cerevisiae deletion strains, locus YER155C, strain BEM2, stronger effect = lower value 1.01 | S. cerevisiae deletion strains, locus YER167W, strain BCK2, stronger effect = lower value 1.02 | S. cerevisiae deletion strains, locus YGL078C, strain dbp3, stronger effect = lower value 1.01 | S. cerevisiae deletion strains, locus YGL086W, strain mad1, stronger effect = lower value 1.03 | S. cerevisiae deletion strains, locus YGL248W, strain PDE1, stronger effect = lower value 1.01 | [1] 1 | S. cerevisiae deletion strains, locus YGR135W, strain pre9, stronger effect = lower value 1 | [2] 0.983 | S. cerevisiae deletion strains, locus YGR252W, strain gcn5, stronger effect = lower value 0.987 | [6] 1.01 and 0.991 | S. cerevisiae deletion strains, locus YHR079C, strain IRE1 (second series), stronger effect = lower value 1.02 | [7] 0.993 | S. cerevisiae deletion strains, locus YHR094C, strain hxt1, stronger effect = lower value 1.01 | S. cerevisiae deletion strains, locus YHR129C, strain ARP1, stronger effect = lower value 1.02 | S. cerevisiae deletion strains, locus YHR200W, strain rpn10, stronger effect = lower value 1.02 | S. cerevisiae deletion strains, locus YIL066C, strain RNR3, stronger effect = lower value 1.01 | S. cerevisiae deletion strains, locus YIL073C, strain SPO22, stronger effect = lower value 0.993 | S. cerevisiae deletion strains, locus YIL125W, strain kgd1, stronger effect = lower value 1.02 | S. cerevisiae deletion strains, locus YIR030C, strain dcg1, stronger effect = lower value 1.01 | [8] 0.973 and 0.966 | S. cerevisiae deletion strains, locus YJL134W, strain LCB3, stronger effect = lower value 1.01 | S. cerevisiae deletion strains, locus YJL168C, strain set2, stronger effect = lower value 1.02 | S. cerevisiae deletion strains, locus YJL187C, strain SWE1 (second series), stronger effect = lower value 1 | S. cerevisiae deletion strains, locus YJR043C, strain POL32, stronger effect = lower value 1.02 | [9] 0.907 | S. cerevisiae deletion strains, locus YKL009W, strain mrt4, stronger effect = lower value 1.03 | S. cerevisiae deletion strains, locus YKL068W, stronger effect = lower value 1.01 | S. cerevisiae deletion strains, locus YKL085W, strain MDH1 (second series), stronger effect = lower value 1.03 | S. cerevisiae deletion strains, locus YKL085W, strain MDH1, stronger effect = lower value 1.03 | S. cerevisiae deletion strains, locus YKL190W, strain CNB1, stronger effect = lower value 1.01 | S. cerevisiae deletion strains, locus YKR001C, strain vps1, stronger effect = lower value 1.03 | S. cerevisiae deletion strains, locus YLR039C, strain RIC1, stronger effect = lower value 0.993 | S. cerevisiae deletion strains, locus YLR058C, strain SHM2, stronger effect = lower value 1.02 | S. cerevisiae deletion strains, locus YLR102C, strain apc9, stronger effect = lower value 1.01 | [10] 1.01 | S. cerevisiae deletion strains, locus YLR262C, strain YPT6, stronger effect = lower value 1.02 | S. cerevisiae deletion strains, locus YLR268W, strain sec22, stronger effect = lower value 1 | S. cerevisiae deletion strains, locus YLR330W, strain CHS5, stronger effect = lower value 1 | S. cerevisiae deletion strains, locus YLR342W, strain FKS1 (second series), stronger effect = lower value 0.973 | S. cerevisiae deletion strains, locus YLR371W, strain rom2, stronger effect = lower value 1.02 | S. cerevisiae deletion strains, locus YLR418C, strain cdc73, stronger effect = lower value 1.02 | S. cerevisiae deletion strains, locus YML016C, strain PPZ1, stronger effect = lower value 1.01 | S. cerevisiae deletion strains, locus YML032C, strain rad52, stronger effect = lower value 1.01 | S. cerevisiae deletion strains, locus YML124C, strain tub3, stronger effect = lower value 1.01 | S. cerevisiae deletion strains, locus YMR078C, strain ctf18, stronger effect = lower value 1.02 | S. cerevisiae deletion strains, locus YMR223W, strain ubp8, stronger effect = lower value 1.01 | [3] 1.14 | S. cerevisiae deletion strains, locus YNL067W, strain RPL9B, stronger effect = lower value 1.01 | [4] 1.03 | [11] 0.899 | S. cerevisiae deletion strains, locus YNL233W, strain BNI4, stronger effect = lower value 0.993 | S. cerevisiae deletion strains, locus YNL250W, strain rad50, stronger effect = lower value 1.01 | S. cerevisiae deletion strains, locus YNL271C, strain bni1, stronger effect = lower value 1.02 | S. cerevisiae deletion strains, locus YNL298W, strain CLA4, stronger effect = lower value 1.03 | S. cerevisiae deletion strains, locus YNL307C, strain MCK1, stronger effect = lower value 1.03 | S. cerevisiae deletion strains, locus YNL322C, strain KRE1, stronger effect = lower value 1.01 | S. cerevisiae deletion strains, locus YNR052C, strain pop2, stronger effect = lower value 1.02 | S. cerevisiae deletion strains, locus YOL006C, strain TOP1, stronger effect = lower value 1 | S. cerevisiae deletion strains, locus YOL012C, strain htz1 0.819 | S. cerevisiae deletion strains, locus YOL147C, strain pex11, stronger effect = lower value 1.01 | S. cerevisiae deletion strains, locus YOR061W, strain CKA2, stronger effect = lower value 1.02 | S. cerevisiae deletion strains, locus YOR069W, strain VPS5, stronger effect = lower value 1 | S. cerevisiae deletion strains, locus YOR136W, strain idh2, stronger effect = lower value 1.02 | S. cerevisiae deletion strains, locus YOR144C, strain elg1, stronger effect = lower value 1.01 | S. cerevisiae deletion strains, locus YOR184W, strain ser1, stronger effect = lower value 1.01 | [12] 0.984 | S. cerevisiae deletion strains, locus YOR316C, strain cot1, stronger effect = lower value 1.02 | [5] 1.03 | [13] 0.976 | S. cerevisiae deletion strains, locus YPR119W, strain clb2, stronger effect = lower value 1.02 | S. cerevisiae deletion strains, locus YPR141C, strain kar3, stronger effect = lower value 1.02 | S. cerevisiae deletion strains, locus YPR163C, strain tif3, stronger effect = lower value 1.03 | S. cerevisiae deletion strains, locus YPR167C, strain met16, stronger effect = lower value 1.02 | S. cerevisiae deletion strains, strain wtn01, stronger effect = lower value 1.01 | S. cerevisiae strains, strain wild type, stronger effect = lower value 1.01

— PubChem BioAssay AID1159580 (chemical genetic matrix, 2015)
